Laboratory results published in PubChem BioAssay AID588590 (National Center for Advancing Translational Sciences (NCATS), 2011).
The whole screen tested about 390,000 compounds, of which about 4,000 (1%) were called active. Inconclusive results (about 7%) are left out. The sample holds actives, similar compounds and a random draw of the others, so the mix is not that of the screen. Calls follow the shape of the dose curve; as a rule, active = well fitted inhibition curve with a large enough effect; inconclusive = small, poorly fitted or top-dose-only effect, or another doubt; inactive = no such curve, though single readings can be large or run the other way.

Target: DNA polymerase iota (Homo sapiens) (UniProt Q9UNA4)
Sequence (Q9UNA4 whole entry, looked up): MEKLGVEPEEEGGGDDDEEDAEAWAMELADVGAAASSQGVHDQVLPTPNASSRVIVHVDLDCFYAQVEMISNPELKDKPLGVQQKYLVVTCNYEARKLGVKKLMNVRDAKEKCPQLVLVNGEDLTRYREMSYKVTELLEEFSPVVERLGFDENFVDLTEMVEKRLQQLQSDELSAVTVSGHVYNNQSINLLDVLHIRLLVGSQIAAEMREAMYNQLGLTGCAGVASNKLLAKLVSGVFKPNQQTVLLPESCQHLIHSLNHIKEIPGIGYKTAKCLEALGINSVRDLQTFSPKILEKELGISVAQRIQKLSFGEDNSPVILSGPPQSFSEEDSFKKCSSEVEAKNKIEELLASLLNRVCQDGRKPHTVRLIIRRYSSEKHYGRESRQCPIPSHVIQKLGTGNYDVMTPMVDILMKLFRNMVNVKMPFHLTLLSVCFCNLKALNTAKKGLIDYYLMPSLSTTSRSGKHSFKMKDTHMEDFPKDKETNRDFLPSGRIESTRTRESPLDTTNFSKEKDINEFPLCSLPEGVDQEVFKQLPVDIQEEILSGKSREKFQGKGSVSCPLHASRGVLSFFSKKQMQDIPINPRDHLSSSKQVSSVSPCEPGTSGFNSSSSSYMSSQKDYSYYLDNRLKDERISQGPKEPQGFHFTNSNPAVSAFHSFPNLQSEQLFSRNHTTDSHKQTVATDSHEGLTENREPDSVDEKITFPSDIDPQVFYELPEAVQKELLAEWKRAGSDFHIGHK
Test: qHTS for Inhibitors of Polymerase Iota
Settings: Pol iota fluorescent replication assay, 10 min; series mostly up to 115 µM; activity, negative = inhibition: at the top concentration
From the text: DNA polymerases, such as Pol iota, are specifically involved in DNA repair. Pol iota specifically plays an important role in translesion synthesis, where the normal high-fidelity DNA polymerases cannot proceed and DNA synthesis stalls. […] Thus, while pol eta's (and most likely iota's) normal function is to protect humans against the deleterious consequences of DNA damage, under certain conditions they can have deleterious effects on human health. As a consequence, we propose to utilize a high throughput replication assay to identify small molecule inhibitors of pol iota.
In a collaboration between the National Institute of Child Health & Human Development (NICHD) and NIH Chemical Genomics Center, a high-throughput, fluorescent screen was developed to screen the NIH Molecular Libraries Small Molecule Repository (MLSMR). This screen is used to identify inhibitors of pol iota.
NIH Chemical Genomics Center [NCGC]
NIH Molecular Libraries Probe Centers Network [MLPCN]
Assay Submitter (PI): Roger Woodgate, NICHD)
Three microliters of reagents (buffer in column 3 and 4 as negative control and 10 nM Pol iota in columns 1, 2, and 5-48) will be dispensed into 1,536-well black solid-bottomed plate. Compounds (23 nL) will be transferred via Kalypsys pin tool equipped with 1536-pin array. The plates will then be incubated for 15 min at room temperature, and 1 µL substrate (50 nM final concentration) will be added to start the reaction and kinetically read twice at 0 min and 10 min on the Viewlux reader.
Potency is read from the fitted curve at half-maximal effect.

activity, negative = inhibition, inactive:
CCOc1ccc(/C=C(\C#N)c2nc3ccccc3c(=O)[nH]2)cc1OC 17.8%
Cc1ccc(Cn2c(=O)n(-c3ccc(C)cc3)c(=O)c3c2c2cc(C)ccc2n3C)cc1 1.68%
Cc1ccc(-c2nc(=N)sn2Cc2ccccc2)cc1 8.29%
Cc1ccc2nc(/C(C#N)=C/c3ccc(-c4ccc(C(=O)OC(C)C)cc4)o3)[nH]c2c1 18.9%
Cc1ccccc1NC(=O)CN1C(=O)C(C)(C)c2ccccc21 18.5%
Cc1ccc(-n2c(=O)c3cccnc3n2CC(=O)Nc2ccccc2C(F)(F)F)cc1C -0.67%
COc1ccc(C(CCN2CCOCC2)c2c(OC)cc(OC)c3c2OC(=O)CC3c2ccc(OC)cc2)cc1 (centres undefined) -4.09%
COc1ccc(CNC(=O)CC2Oc3ccc(C)cc3NC2=O)cc1 (centres undefined) 15.5%
COc1cc(NS(=O)(=O)c2ccc3c(c2)OCC(C(=O)N2CCCC2)O3)cc(OC)c1 (centres undefined) 8.22%
CCn1cc(C(=O)N2CCN(c3cc(C)ccc3C)CC2)c(=O)c2cc(S(=O)(=O)N(C)C3CCCCC3)ccc21 7.13%
Cc1nnc(SCC2=C(C(=O)O)N3C(=O)C(NC(=O)Cn4nc(C)c(Cl)c4C)C3SC2)s1 (centres undefined) -26.5%
O=C(OCN1C(=O)c2ccccc2C1=O)/C(=C\c1ccco1)NC(=O)c1ccccc1 -18.1%
CCOC(=O)c1c(C)[nH]c(C)c1S(=O)(=O)N(C)CC(=O)N1CCN(c2ccccc2)CC1 15.1%
CCc1nc2nc(C)cc(Nc3ccc(F)c(Cl)c3)n2n1 22.8%
CCc1ccc(Nc2nn3c(=O)c4cc5c(cc4nc3s2)OCO5)cc1 -22.5%
Cc1c(Cl)cccc1NC(=O)N1CCN(C(=O)c2nsc3ccccc23)CC1 -1.97%
Cc1cccn2c(=O)c3cc(C(=O)NC(C)c4ccccc4)c(=N)n(CCCO)c3nc12 (centres undefined) 5.28%
Cc1ccc(Cn2c(CCCNC(=O)C3CCCCC3)nc3ccccc32)cc1 24.5%
COc1cc(CNCCSc2nnnn2C)ccc1OCc1c(F)cccc1Cl -4.04%
Cc1ccsc1C(=O)OCC(=O)NCCc1ccccc1 31.7%
COc1ccc(Cl)cc1-n1c(CCC(=O)O)ccc1-c1ccc(C)cc1 -8.96%
COC(=O)CN1C(=O)N/C(=C/c2ccc(OC)c(C)c2OC)C1=O 76.4%
COc1ccc(CCNC(=O)c2ccc3c(c2)nc(C)n3-c2ccc(Br)cc2)cc1OC -17%
CCOC(=O)CNC(=O)c1cc2c(=O)n3cccc(C)c3nc2s1 5.79%
CC(NC(=O)CCc1cn(Cc2ccccc2Cl)c2ccccc12)c1ccccc1 (centres undefined) 6.58%
O=C1CCCc2cc(S(=O)(=O)N3CCCC(C(=O)NCc4ccccc4)C3)ccc2N1 (centres undefined) 4.68%
O=C(O)CSCC(=O)Nc1ccc(C(F)(F)F)cc1 47.7%
Cc1c(C)n(Cc2ccc(Cl)cc2)c2ccc(C(=O)NCCc3ccc(S(N)(=O)=O)cc3)cc12 -6.81%
Cc1ccc(S(=O)(=O)c2cn(Cc3ccccc3)c3cc(N4CCCC4)c(F)cc3c2=O)c(C)c1 -15.4%
CCN(CC)c1cc(NC2CCCCC2)c2c3c(onc13)-c1ccccc1C2=O 36%
Cc1nn2c3cc(N4CCOCC4)ccc3nc2c2ccccc12 32.7%
Cc1ccc(C(=O)CC2(O)C(=O)N(CCc3ccccc3)c3ccc(Br)cc32)cc1 (centres undefined) 14.1%
CCOc1ccccc1NC(=O)Cn1c2ncccc2c(=O)n1-c1ccc(C)c(C)c1 8.51%
NC1=NC(c2cc(F)cc(F)c2)n2c(nc3ccccc32)N1 (centres undefined) 4.72%
Cc1nn2c(=O)cc(COC(=O)c3ccccc3NC(=O)COc3ccccc3C)nc2s1 -2.78%
S=c1[nH]nc(-c2ccco2)n1/N=C/c1ccc(Br)s1 7.83%
COc1ccc(-c2nc3sc(CCNS(=O)(=O)c4ccc(F)c(C)c4)c(C)n3n2)cc1 12.4%
C=CCn1c(SCC(=O)NCCCO)nc2sc3c(c2c1=O)CCC3 45.2%

Potency, active:
Cc1noc(C)c1S(=O)(=O)Nc1ccc(C(=O)N2CCN(c3ccc(F)cc3)CC2)cc1 79.4 µM
Cc1ccc(Cl)cc1NC(=O)/C(C#N)=C\c1cn(Cc2ccc(F)cc2)c2ccccc12 89.1 µM
Cc1ccsc1C(=O)NCCc1ccco1 39.8 µM
O=c1[nH]n2c(=O)c3c([nH]c2c1N=Nc1ccccc1)CCC3 50.1 µM
O=C(N/N=C/c1ccco1)c1ccc(C(=O)N/N=C/c2ccco2)o1 50.1 µM
CCC(C)Cn1c(O)cc2nn(-c3nc4ccccc4s3)c(=O)c-2c1C (centres undefined) 12.6 µM
COc1cccc(CNC(=O)c2nnn(CC(=O)Nc3cc(Cl)ccc3C)c2N)c1 50.1 µM
COc1ccc(OCC(=O)Nc2cccc(C(=O)OCc3cc(=O)n4nc(C)sc4n3)c2)cc1 89.1 µM
C=CCNC(=O)CSc1nc2scc(-c3ccco3)c2c(=O)n1CC=C 44.7 µM
COC(=O)COc1ccc2c(c1C)O/C(=C\c1ccco1)C2=O 89.1 µM
CC(C)c1ccc(NC(=O)Cn2nnc(C(=O)NCCc3ccccc3)c2N)cc1 79.4 µM
